# Reference: PubChem BioAssay AID489042 (NMMLSC, 2010)
# Unmarked numbers belong to inactive results. Cut-off read from the data, not from the text of the source: active = inhibition score above about 11; inactive = the rest.
# Assay: S. cerevisiae short- and long-term growth effects – BY4741, OD595, 24 h, dose response (AID 489042)
# Conditions: flow cytometer event count, 7 d (AID 449753), hits give high values
row,SMILES,inhibition score
1,COC(=O)c1cccc2nc3c(C(C)O)cccc3nc12 (centres undefined),0
2,CCn1c2ccccc2c2n[nH]c(=S)nc21,0
3,CC(C)OC(=O)c1ccc2nc3ccccc3nc2c1,0
4,C/C(=N\Nc1ncnc2sc(C)c(C)c12)c1ccccn1,10
5,O=C(Nc1ccc2nc3ccccc3nc2c1)c1ccccc1,0
6,CN(C)CCNc1ncnc2c1cnn2-c1ccc(Cl)cc1,0
7,CCN(CC)C(=O)c1cccc2nc3ccccc3nc12,0
8,O=C(/C=C/c1ccccc1)NC(=S)NNC(=O)Cc1cccs1,0
9,CSc1nnc2c3cc(F)ccc3n(C)c2n1,0
10,CC(=O)[C@@]1(O)CCC2C3CC[C@H]4C[C@@H](O)CC[C@]4(C)C3CC[C@@]21C (some centres undefined),0
11,N#CCc1nn(-c2ccccc2)c2ncnc(N)c12,0
12,Cc1cc2nc3ccc(N(C)C)cc3nc2cc1N,0
13,O=C(Nc1cccc(Cl)c1)Nc1ccc2nccnc2c1,0
14,CC(C)CSc1nnc2c3ccccc3n(C)c2n1,0
15,COc1ccc2cc(C3CC(c4ccco4)=NN3S(=O)(=O)c3ccccc3)c(Cl)nc2c1 (centres undefined),0
16,N#CC(c1nc2ccccc2nc1N1CCCC1)S(=O)(=O)c1ccccc1 (centres undefined),0
17,CSc1nnc(-c2ccc([N+](=O)[O-])cc2)o1,0
18,COc1ccc2nc3ccccc3nc2c1,0
19,O=C(Nc1ccc2nc3ccccc3nc2c1)c1ccc(Br)cc1,0
20,O=C(OCc1c(F)cccc1Cl)c1cnc2ccccc2n1,0
21,FC(F)(F)c1nc2cc3nc4ccccc4[nH]c3cc2n1,0
22,CCN(CC)C(=O)CSc1nnc(-c2cccc(OC)c2)o1,0
23,COc1cccc2nc3cc(C)c(C)cc3nc12,0
24,COc1ccc2nc3ccccc3[n+]([O-])c2c1,0
25,C=CCOn1c(=O)c(-c2cccs2)[n+]([O-])c2ccccc21,0
26,[O-][n+]1c2ccccc2[n+]([O-])c2cc(O)ccc21,0
27,CC(C)OC(=O)CSc1nnc(-c2ccc(Cl)cc2Cl)o1,0
28,O=C(CN1CCN(c2ccccn2)CC1)Nc1ccccc1F,0
29,CC(=O)Nc1ccc2nc3ccccc3nc2c1,0
